This passage reports composite z-score and z-score results from PubChem BioAssay.

The nature of experiment [1]: small molecules captured by biotinylated probe aFSTL3 – biochemical, small-molecule microarray, fluorescence 635/667, stem cell growth factor project, primary screen (AID 1064).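 Note: measures binding of the biotinylated anti-FSTL3 antibody to printed compounds.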 Particulars: higher = more signal.
The nature of experiment [2]: binders from COS7 lysate, DM2A8 probe, primary screen, torsin A project, cell lysate, small-molecule microarray, fluorescence 635/667 (AID 1065). Particulars: higher = more signal, COS7 lysate expressing mutant human TOR1A.
Experiment [3] can be described thus: small molecules captured by biotinylated probe aFGF2 – biochemical, small-molecule microarray, fluorescence 635/667, stem cell growth factor project, primary screen (AID 1067).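 Note: measures binding of biotinylated aFGF2 protein to printed compounds on slides; z-score merges feature fluorescence and signal-to-noise across triplicate slides.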 Particulars: higher = more signal.
Experiment [4] in a line: small molecules captured by biotinylated probe aFGF10 – biochemical, small-molecule microarray, fluorescence 635/667, stem cell growth factor project, primary screen (AID 1071).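 Note: score merges 667 nm spot intensity and signal to noise from triplicate slides.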 Particulars: higher = more signal.
Experiment [5] concerns the target Neurogenic locus notch homolog protein 2 (Homo sapiens) (UniProt Q04721). In words: small molecules binding Notch2 protein – biochemical, small-molecule microarray, 635 nm fluorescence, stem cell growth factors, primary screen (AID 1073). Particulars: higher = more signal.
The target of experiment [6] is Pro-neuregulin-1, membrane-bound isoform (Homo sapiens) (UniProt Q02297). In words: small molecules binding neuregulin-1 protein – biochemical, small-molecule microarray, fluorescence 635/667, psychiatric disease protein project, primary screen (AID 1075).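 Note: score combines 667 nm spot fluorescence with signal to noise.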 Particulars: NRG1 binding, 635 nm fluorescence, higher = more signal.
Chain of Pro-neuregulin-1, membrane-bound isoform (Homo sapiens) (Q02297 whole entry, looked up, the tested form may be a part, canonical isoform): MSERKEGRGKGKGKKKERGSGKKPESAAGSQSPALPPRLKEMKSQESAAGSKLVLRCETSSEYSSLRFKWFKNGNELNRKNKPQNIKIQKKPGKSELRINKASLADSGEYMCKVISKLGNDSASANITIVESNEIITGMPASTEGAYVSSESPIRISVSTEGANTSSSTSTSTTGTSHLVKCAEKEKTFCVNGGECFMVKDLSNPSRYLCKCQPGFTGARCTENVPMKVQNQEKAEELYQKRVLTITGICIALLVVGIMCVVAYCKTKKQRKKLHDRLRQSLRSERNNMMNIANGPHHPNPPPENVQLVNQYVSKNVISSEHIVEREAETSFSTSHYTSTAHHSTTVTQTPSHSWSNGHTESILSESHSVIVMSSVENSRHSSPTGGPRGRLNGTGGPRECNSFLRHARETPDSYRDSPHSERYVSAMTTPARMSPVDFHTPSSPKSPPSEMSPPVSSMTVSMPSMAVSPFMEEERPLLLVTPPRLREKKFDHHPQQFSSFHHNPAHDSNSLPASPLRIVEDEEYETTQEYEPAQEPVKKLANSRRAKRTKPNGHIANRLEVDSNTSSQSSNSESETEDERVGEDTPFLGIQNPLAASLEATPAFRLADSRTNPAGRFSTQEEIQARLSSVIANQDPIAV
Experiment [7] has as its system Neuregulin-1 EGF-like domain. In words: small molecules binding NRG1 EGF domain – biochemical, small-molecule microarray, 635 nm fluorescence, primary screen (AID 1081).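 Note: binding of the protein to compounds printed on small-molecule microarray slides.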 Particulars: higher = more signal.
Experiment [8] can be described thus: FRG1 expression reporter modulators in myotubes – cell-based, C2C12 myotubes, firefly/Renilla luciferase, luminescence, FRG1 inhibition for FSHD, primary screen (AID 1084). Particulars: FRG1 promoter luciferase, higher = more signal, called active from +8 up or from −8 down.
Experiment [9] can be described thus: small molecules captured by biotinylated probe aFST – biochemical, small-molecule microarray, fluorescence 635/667, stem cell growth factor project, primary screen (AID 1086).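 Note: score merges 667 nm fluorescence with signal-to-noise of each printed compound spot.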 Particulars: higher = more signal.
Experiment [10] is described as follows: binders of probe aHhip on microarray, primary screen, stem cell growth factor project, biochemical, small-molecule microarray, fluorescence 635/667 (AID 1087).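 Note: score merges spot fluorescence at 667nm with spot signal to noise ratio.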 Particulars: higher = more signal.
Experiment [11] deals with PRMT1 (protein arginine N-methyltransferase 1). In words: small molecules binding arginine methyltransferase PRMT1 – biochemical, small-molecule microarray, 635 nm fluorescence, primary screen (AID 1088).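 Note: binding of Prmt1 protein to compounds spotted on small-molecule microarray slides.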 Particulars: higher = more signal.
Experiment [12] can be described thus: growth effects on S. cerevisiae YJM789 – YJM789 clinical isolate, OD600, 24 h, basal, primary screen (AID 1089).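 Note: growth of clinical yeast isolate S. cerevisiae YJM 789 seeded 1000 cells per well; test concentration not given here.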 Particulars: higher = more signal, called active from +8 up or from −8 down.
A short description of experiment [13]: S. pombe growth modifiers, basal conditions – strain 972, OD600, 24 h, no modulator, primary screen (AID 1090).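 Note: basal condition with compound alone and no growth modifier present; test concentration not given here.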 Particulars: S. pombe 972 growth, higher = more signal, called active from +8 up or from −8 down.
Experiment [14] is described as follows: budding yeast growth modifiers under rapamycin – strain BY4716, OD600, 96 h, primary screen (AID 1091). Note: test concentration not given here. Particulars: S. cerevisiae BY4716 + rapamycin, higher = more signal, called active from +8 up or from −8 down.
The target in experiment [15] is Torsin-1A-interacting protein 2 (Homo sapiens) (UniProt Q8NFQ8). In words: small molecules binding lysate-expressed LULL1 – cell lysate, human LULL1 lysate, 635/667 nm fluorescence, primary screen (AID 1092).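 Note: probe is lysate of COS7 cells overexpressing human LULL1; score merges per-feature 667 nm fluorescence with signal-to-noise.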 Particulars: small-molecule microarray, hLULL1 lysate binding, 635 nm fluorescence; higher = more signal.
Chain of Torsin-1A-interacting protein 2 (Homo sapiens) (Q8NFQ8 whole entry, looked up): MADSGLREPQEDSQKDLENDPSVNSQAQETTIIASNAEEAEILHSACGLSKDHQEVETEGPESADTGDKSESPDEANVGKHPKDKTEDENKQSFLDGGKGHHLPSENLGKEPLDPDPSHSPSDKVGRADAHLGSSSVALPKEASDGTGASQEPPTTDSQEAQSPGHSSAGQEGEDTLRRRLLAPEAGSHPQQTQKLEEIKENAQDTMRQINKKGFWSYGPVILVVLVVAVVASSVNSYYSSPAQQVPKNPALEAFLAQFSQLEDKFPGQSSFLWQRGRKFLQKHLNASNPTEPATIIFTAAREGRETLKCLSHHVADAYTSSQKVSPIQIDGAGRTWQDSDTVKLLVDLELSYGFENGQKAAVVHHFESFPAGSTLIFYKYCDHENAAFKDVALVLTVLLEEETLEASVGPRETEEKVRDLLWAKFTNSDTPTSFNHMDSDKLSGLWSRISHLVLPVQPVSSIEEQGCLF
A short description of experiment [16]: optical density change of DRC41 E. coli – strain DRC41, OD650, 24 h, E. coli filamentation project, primary screen (AID 1093).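 Note: MC1000 strain lacking acrAB efflux and sulA so SOS filamentation is blocked; test concentration not given here.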 Particulars: E. coli DRC41 growth, higher = more signal, called active from +8 up or from −8 down.
Experiment [17] is described as follows: probe aLefty2 binding to arrayed compounds – biochemical, biotinylated probe, 635/667 nm fluorescence, primary screen (AID 1094).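 Note: score merges spot fluorescence near 667 nm with spot signal-to-noise ratio.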 Particulars: small-molecule microarray, higher = more signal.
In experiment [18] the test system is Noggin (protein binding on small-molecule microarray). In words: small molecules binding Noggin protein – biochemical, 635/667 nm fluorescence, primary screen (AID 1095).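 Note: score merges 667 nm feature fluorescence with signal to noise over triplicate slides.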 Particulars: 635 nm fluorescence, higher = more signal.
The target of experiment [19] is Neurogenic locus notch homolog protein 3 (Homo sapiens) (UniProt Q9UM47). Briefly: small molecules binding NOTCH3 protein – biochemical, 635/667 nm fluorescence, primary screen (AID 1096). Particulars: small-molecule microarray, 635 nm fluorescence, higher = more signal.
Chain of Neurogenic locus notch homolog protein 3 (Homo sapiens) (Q9UM47 whole entry, looked up): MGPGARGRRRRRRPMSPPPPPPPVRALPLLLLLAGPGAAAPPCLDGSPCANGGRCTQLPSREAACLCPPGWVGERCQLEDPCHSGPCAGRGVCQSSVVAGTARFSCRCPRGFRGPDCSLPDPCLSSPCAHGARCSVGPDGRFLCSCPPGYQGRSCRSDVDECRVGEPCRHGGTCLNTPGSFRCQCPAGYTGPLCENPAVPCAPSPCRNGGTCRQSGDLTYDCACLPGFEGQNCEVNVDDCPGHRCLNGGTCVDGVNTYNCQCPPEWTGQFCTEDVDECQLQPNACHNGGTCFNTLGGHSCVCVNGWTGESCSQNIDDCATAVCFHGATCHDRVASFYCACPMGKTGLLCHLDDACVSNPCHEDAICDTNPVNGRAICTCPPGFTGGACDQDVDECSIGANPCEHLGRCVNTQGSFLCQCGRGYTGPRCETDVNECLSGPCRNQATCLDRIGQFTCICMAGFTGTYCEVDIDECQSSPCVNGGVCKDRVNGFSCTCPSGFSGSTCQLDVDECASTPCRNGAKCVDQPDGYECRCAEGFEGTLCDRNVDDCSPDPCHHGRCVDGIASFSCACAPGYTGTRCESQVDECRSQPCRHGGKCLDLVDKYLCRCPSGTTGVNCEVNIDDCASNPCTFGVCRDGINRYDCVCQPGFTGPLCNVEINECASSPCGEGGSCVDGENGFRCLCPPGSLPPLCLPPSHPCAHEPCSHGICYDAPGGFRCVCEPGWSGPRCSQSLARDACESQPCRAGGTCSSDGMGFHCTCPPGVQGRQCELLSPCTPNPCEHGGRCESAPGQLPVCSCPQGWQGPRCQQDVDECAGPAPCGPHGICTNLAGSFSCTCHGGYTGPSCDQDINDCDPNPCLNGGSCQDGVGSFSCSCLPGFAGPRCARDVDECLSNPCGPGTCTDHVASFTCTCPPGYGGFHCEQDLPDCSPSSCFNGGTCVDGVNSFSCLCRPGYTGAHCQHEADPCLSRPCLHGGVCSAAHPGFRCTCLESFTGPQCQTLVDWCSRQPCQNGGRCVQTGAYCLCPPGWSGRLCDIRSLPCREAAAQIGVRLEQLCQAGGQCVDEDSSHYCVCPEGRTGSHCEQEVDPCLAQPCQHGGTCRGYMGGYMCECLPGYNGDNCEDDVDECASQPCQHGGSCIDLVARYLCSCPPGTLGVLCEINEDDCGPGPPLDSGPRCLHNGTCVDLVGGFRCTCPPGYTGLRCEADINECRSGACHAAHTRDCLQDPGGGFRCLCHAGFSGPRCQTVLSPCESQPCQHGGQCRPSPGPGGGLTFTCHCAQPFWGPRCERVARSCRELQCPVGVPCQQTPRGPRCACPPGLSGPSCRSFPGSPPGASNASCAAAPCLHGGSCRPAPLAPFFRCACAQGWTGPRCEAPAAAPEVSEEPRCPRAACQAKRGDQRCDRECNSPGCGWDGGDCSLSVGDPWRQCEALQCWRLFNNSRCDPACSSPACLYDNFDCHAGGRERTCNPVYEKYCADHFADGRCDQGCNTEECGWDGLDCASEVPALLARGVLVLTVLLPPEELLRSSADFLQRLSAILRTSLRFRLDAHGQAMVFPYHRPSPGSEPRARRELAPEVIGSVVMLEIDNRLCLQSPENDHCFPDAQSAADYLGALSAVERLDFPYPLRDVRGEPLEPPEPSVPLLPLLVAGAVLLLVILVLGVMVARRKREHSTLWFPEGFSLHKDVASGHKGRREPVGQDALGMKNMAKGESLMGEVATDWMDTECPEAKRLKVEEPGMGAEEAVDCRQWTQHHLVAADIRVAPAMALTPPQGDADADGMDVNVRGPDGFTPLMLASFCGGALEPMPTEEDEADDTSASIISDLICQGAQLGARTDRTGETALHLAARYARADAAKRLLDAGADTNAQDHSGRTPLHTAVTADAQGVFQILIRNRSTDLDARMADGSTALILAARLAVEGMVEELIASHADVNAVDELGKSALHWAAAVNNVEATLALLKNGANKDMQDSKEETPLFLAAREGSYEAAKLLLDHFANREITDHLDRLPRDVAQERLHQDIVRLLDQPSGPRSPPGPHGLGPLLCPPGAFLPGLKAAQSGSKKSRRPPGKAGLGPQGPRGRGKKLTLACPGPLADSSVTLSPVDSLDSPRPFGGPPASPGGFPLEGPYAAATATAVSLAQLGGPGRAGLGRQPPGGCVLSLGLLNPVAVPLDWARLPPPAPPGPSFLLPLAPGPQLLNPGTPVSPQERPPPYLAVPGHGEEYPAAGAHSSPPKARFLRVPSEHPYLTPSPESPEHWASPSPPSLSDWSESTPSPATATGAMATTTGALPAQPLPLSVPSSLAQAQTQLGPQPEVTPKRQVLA
The nature of experiment [20]: probe aEGFR binding to arrayed compounds – biochemical, biotinylated probe, 635/667 nm fluorescence, primary screen (AID 1097).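 Note: probe is a biotinylated anti-EGFR antibody binding compounds printed on slides; score combines fluorescence near 667 nm and signal to noise of each spot.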 Particulars: small-molecule microarray, higher = more signal.

Active and inactive are the calls of the source.

Turning to `Cc1c(NC(=O)/C(C#N)=C/c2cccc([N+](=O)[O-])c2)c(=O)n(-c2ccccc2)n1C`, the composite z-score was -0.365 in [1]; 0.322 in experiment [2]; -0.112 in experiment [3]; 0.0969 in experiment [4]; 1.01 in [5]; 1.41 in [6]. The composite z-score is 1.05 in [7]; -0.0089 in experiment [9]; -0.0994 in [10]; 0.366 in experiment [11]; 1.92 in [15]; -0.26 in [17]. The composite z-score in [18] stood at 0.21; in experiment [19], 1.07; in experiment [20], 0.006. Also, the z-score in experiment [8] is 0.807 (inactive); in [12] it was -3.18 (inactive); in experiment [13], -2.55 (inactive); in experiment [14], -2.2 (inactive); in experiment [16], 0.0751 (inactive).

As for `C[N+](C)(C)CCCC[C@@H]1NC(=O)[C@@H]2C[C@H](C(=O)NCCCCCCNC(=O)CS)[C@H](c3ccc(O)cc3)N2C1=O`, the composite z-score is 0.973 in experiment [1]; -0.951 in experiment [2]; -0.193 in experiment [3]; 0.0372 in experiment [4]; -1.41 in [5]; 0.801 in [6]. Moreover, the composite z-score in [7] was 1.47; in experiment [9], -0.622; in experiment [10], 0.235; in experiment [11] it was 0.567; in [15] it was 0.479; in experiment [17] it was -0.115. The composite z-score in [18] is -0.533; in experiment [19], -0.627; in experiment [20] it was -0.225. The z-score in [8] is -0.338 (inactive); in experiment [12], 0.562 (inactive); in [13] it was -0.0042 (inactive); in experiment [14], 0.525 (inactive); in experiment [16], -0.0327 (inactive).

In the case of `COC(=O)C(CC#Cc1ccc2c(c1)[C@]1(C(=O)N2)[C@H](c2ccc(O)cc2)N2[C@H](c3ccccc3)[C@H](c3ccccc3)OC(=O)[C@H]2[C@@H]1C(=O)N1CCN(c2ncccn2)CC1)C(=O)OC`, the composite z-score in experiment [1] was 0.136; in [2], 0.215; in experiment [3], -0.0035; in experiment [4], 0.349; in experiment [5], 0.577; in experiment [6] it was 1.86. For the same compound, the composite z-score turned out to be 1.35 in experiment [7]; 0.599 in experiment [9]; 0.351 in experiment [10]; 1.55 in [11]; 3.21 in experiment [15]; 0.107 in [17]. Moreover, the composite z-score in experiment [18] was 0.24; in experiment [19] it was 0.975; in experiment [20] it was 0.0167. Also, the z-score was -1.36 (inactive) in [8]; 1.07 (inactive) in experiment [12]; 0.516 (inactive) in experiment [13]; 1.93 (inactive) in [14]; 0.248 (inactive) in experiment [16].

Consider `CCCCC(=C=CC[C@H](O)c1cccc(OCCO)c1)C[C@H](O)c1ccccn1`, for which the composite z-score is -0.37 in experiment [1]; 0.0714 in experiment [2]; -0.112 in experiment [3]; 0.528 in experiment [4]; -0.202 in experiment [5]; 0.163 in experiment [6]. In addition, the composite z-score in experiment [7] was 0.719; in [9], -0.157; in experiment [10], -0.236; in experiment [11], 0.483; in [15], -0.639; in experiment [17], -0.165. Moreover, the composite z-score was 0.395 in experiment [18], -0.153 in [19] and -0.13 in experiment [20]. Moreover, the z-score is -0.692 (inactive) in [8]; -1.2 (inactive) in experiment [12]; -1.12 (inactive) in experiment [13]; -1.68 (inactive) in experiment [14]; 1.34 (inactive) in experiment [16].

With `COC(=O)[C@@]1(CCC(=O)OC(C)(C)C)N=C(c2ccc(OCCCO)cc2)O[C@H]1c1ccccc1`, the composite z-score was 0.579 in [1]; -0.168 in [2]; -0.024 in experiment [3]; -0.0016 in experiment [4]; 0.124 in experiment [5]; 0.916 in experiment [6]. In addition, the composite z-score in experiment [7] was 0.774; in [9], -0.164; in experiment [10], 0.0505; in experiment [11], 0.899; in [15] it was 1.29; in experiment [17], 0.0478. The composite z-score in experiment [18] is -0.105; in experiment [19], 0.194; in [20], -0.125. The z-score in experiment [8] is 0.174 (inactive); in experiment [12] it was -0.144 (inactive); in [13], -2.78 (inactive); in experiment [14], 3.15 (inactive); in [16], -2.76 (inactive).
